Measurements taken from PubChem BioAssay AID431 (Sanford-Burnham Center for Chemical Genomics, 2006).
In all, about 63,000 compounds went through this assay and about 1,100 (1.7%) were called active.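 How the source made its calls: active means compounds whose percent cytotoxicity in the single-dose primary screen, scaled between solvent and toxic-drug controls, exceeds 50; inactive means the rest.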 What follows is part of a selection rich in actives, with near analogues and random picks from the rest. Potency and affinity values are given separately.

Assay: cytotoxicity in KRAS-transformed pancreatic duct cells, primary screen, cell-based, fluorescence, HTS (AID 431);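 further: 0% = DMSO solvent wells and 100% = doxorubicin-treated wells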
Details: HPDE-C7K KRASV12 cells, Alamar Blue viability, 48 h; at 10 µM; active compounds read high

| SMILES | cytotoxicity |
| --- | --- |
| CC(C)c1nc(N2CCN(C(=O)c3ccco3)CC2)c2c3c(sc2n1)CCCC3 | -14.3% (inactive) |
| CC1(C)CC(=O)C2=C(C1)OC(=O)C2(NC(=O)c1cccs1)C(F)(F)F (stereo unspecified) | -9.1% (inactive) |
| Cc1ccccc1NC(=O)c1c(F)c(F)c(F)c(F)c1F | -12% (inactive) |
| CCOc1ccc(-c2nnc(-c3ccco3)o2)cc1OCC | 1.7% (inactive) |
| COCC(=O)n1nc(-c2ccccc2)nc1NCc1ccc(F)cc1 | -6% (inactive) |
| O=C(O)c1ccc(CSc2n[nH]c(-c3ccco3)n2)cc1 | -2.9% (inactive) |
| COc1ccc2c(c1OC)C(=O)N1c3ccccc3C(=O)N(c3ccccc3)C21 (stereo unspecified) | 38.7% (inactive) |
| CCN(Cc1cc2ccccc2[nH]c1=O)C(=O)C1CCCCC1 | -7.8% (inactive) |
| CCCn1c(CNS(=O)(=O)c2ccc(C)cc2)nc2ccccc21 | 5.2% (inactive) |
| O=C(NCc1cccc(F)c1)c1noc2c1CCCC2 | -1.2% (inactive) |
| c1cncc(-c2nn3c(-c4ccncc4)nnc3s2)c1 | -1% (inactive) |
| CCc1nc(N2CCN(C(=O)c3ccccc3)CC2)c(C#N)c2c1COC(C)(C)C2 | 5.9% (inactive) |
| Cc1ccc2c(COn3nnc4ccc(S(=O)(=O)N(C)C)cc43)cc(=O)oc2c1C | 2.9% (inactive) |
| O=C1CC(O)(C(F)F)Oc2ccc3ccccc3c21 (stereo unspecified) | -1.2% (inactive) |
| Cc1cccc(-c2c3c(=O)n(C)c(=O)n(C)c3cn2C(C)C)c1 | -5.2% (inactive) |
| CCCOc1ccccc1C1CC(=O)Nc2cc3c(cc21)OCCO3 (stereo unspecified) | 73.4% (active) |
| O=C1OCC2=C1C(c1ccc3c(c1)OCO3)Sc1ccccc1N2 (stereo unspecified) | -14.4% (inactive) |
| C=CCOc1ccccc1CNn1nnnc1N | -4.5% (inactive) |
| Cc1cc2n(n1)C(c1ccccc1)Nc1ccccc1-2 (stereo unspecified) | 15.3% (inactive) |
| COC(=O)C1CCN(C(=O)COC(=O)Cc2c[nH]c3ccccc23)CC1 | 2.5% (inactive) |
| Cc1csc(NC(=O)c2nc3nc(C)cc(C)n3n2)n1 | -16.1% (inactive) |
| Cn1c(=O)[nH]c(=O)c2c1nc(N1CCOCC1)n2CC(O)COc1ccccc1 (stereo unspecified) | -14.2% (inactive) |
| COC(=O)c1c(F)c(F)c(N2CCOCC2)c(F)c1F | -3.4% (inactive) |
| O=C(c1cc2cc(Br)ccc2oc1=O)N1CCN(c2ccccn2)CC1 | -8.8% (inactive) |

| SMILES | cytotoxicity |
| --- | --- |
| O=C(c1ccco1)N1CCN(C(=O)c2cccn3c(=O)c4c5c(sc4nc23)CCCC5)CC1 | -9.7% (inactive) |
| C=CCNC(=O)c1ccccc1NS(=O)(=O)c1ccc(SC)cc1 | 26.3% (inactive) |
| CC(O)c1ccc2c(c1)OCCOCCN(C)CCOCCO2 (stereo unspecified) | -3.4% (inactive) |
| CN(C)CCCN1c2ccccc2CCc2ccc(Cl)cc21 | 47.6% (inactive) |
| Cc1cccc(NC(=O)c2oc3c(c2C)C(=O)CC(C)(C)C3)n1 | -12.7% (inactive) |
| COc1ccc(S(=O)(=O)N(CC(=O)O)Cc2ccccc2)cc1OC | 1.8% (inactive) |
| CCOc1ccc(C2C3=C(CCCC3=O)Nc3nc(C(F)(F)F)nn32)cc1OC (stereo unspecified) | 1.4% (inactive) |
| Cc1cc(O)ccc1Nc1nc(-c2sc(N)nc2C)cs1 | 13% (inactive) |
| Cc1c(C(=O)OCc2ccccc2)[nH]c2c1C(=O)CC(c1ccco1)C2 (stereo unspecified) | 68.1% (active) |
| CC(C)CCOc1cccc(OCC(=O)N(C)C2CCS(=O)(=O)C2)c1 (stereo unspecified) | 4.8% (inactive) |
| CCN(CC)CCNc1nc2c(c(=O)[nH]c(=O)n2C)n1CC(O)COc1ccc(Cl)cc1Cl (stereo unspecified) | 10.6% (inactive) |
| Cc1ccc(NC(=O)CC(O)(C(F)(F)F)C(F)(F)F)c(Br)c1 | -6.8% (inactive) |
| CCCCCCOC(=O)C1=C(C)NC(=O)NC1c1ccc(O)cc1 (stereo unspecified) | -1.4% (inactive) |
| COc1ccc(OC)c(NC(=O)CSc2nnc(CNC(=O)COc3ccc(Cl)cc3)o2)c1 | -3% (inactive) |
| Cc1cc(C(=O)CSc2nnc(NCc3ccccc3)s2)c(C)n1C | 65.2% (active) |
| Cc1cccc(OCCCc2c(C)n[nH]c2C)c1 | 12.8% (inactive) |
| Cc1nc(SCC(=O)NCc2ccco2)c2c3c(sc2n1)CCCC3 | 2.5% (inactive) |
| Cc1cccc2cc(C(c3nnnn3CC3CCCO3)N3CCCC4(CCCCC4)C3)c(=O)[nH]c12 (stereo unspecified) | -12.9% (inactive) |
| COC(=O)c1ccc(OC(=O)c2ccccn2)cc1 | -2% (inactive) |
| COCCn1c(-c2ccc(Cl)cc2)cnc1SCC(=O)NCc1cccs1 | -6.5% (inactive) |
| COc1cc([C@@H]2c3cc4c(cc3[C@H](O)[C@H]3COC(=O)[C@H]23)OCO4)cc(OC)c1OC | 70% (active) |
| O=C(CSc1nc2ccccc2c(=O)n1C1CC1)NCc1ccccc1 | 3.5% (inactive) |
| C=C(C)COc1ccc(-c2ncncc2Oc2ccc(OC)cc2)c(O)c1 | 17.6% (inactive) |
| CCOc1ccccc1N(CC(=O)NC1CCCC1)C(=O)CCCC(=O)Nc1ccccn1 | -29.3% (inactive) |

| SMILES | cytotoxicity |
| --- | --- |
| O=C(NCCCN1CCCCCC1)c1ccc2c(c1)NC(=O)C(N1CCOCC1)S2 (stereo unspecified) | -17.2% (inactive) |
| C=CCN1C(=O)c2ccccc2Sc2ccc(C(=O)N3CCN(C)CC3)cc21 | -13.7% (inactive) |
| O=S(=O)(Cc1ccccc1)N1CCn2c(nc3ccccc32)C1 | 9.3% (inactive) |
| CCOC(=O)c1ccc(NC(=O)CN2CCN(c3ccccc3)CC2)cc1 | -0.6% (inactive) |
| CCC(c1nc2ccccc2c(=O)n1CCCn1ccnc1)N1C(=O)c2ccccc2C1=O (stereo unspecified) | -3.6% (inactive) |
| CC(C)Cc1nc(C(N)=O)c2[nH]c(=O)n(-c3ccc(F)cc3)c2n1 | -1.8% (inactive) |
| Fc1ccc2[nH]c3c(N4CCN(c5ccccc5)CC4)ncnc3c2c1 | -3.9% (inactive) |
| CNCCCC12CCC(c3ccccc31)c1ccccc12 | 73.1% (active) |
| Cc1cc2c(=O)n(Cc3ccco3)c(SCC(=O)NCc3ccco3)nc2s1 | -12.9% (inactive) |
| CCOc1ccc(C2=Nn3c(nnc3-c3ccc(OC)cc3)SC2)cc1 | 40.7% (inactive) |
| c1ccc(-c2oc3ncnc(NCCCn4ccnc4)c3c2-c2ccccc2)cc1 | 17.3% (inactive) |
| CC1CCc2nn(CC(=O)N3CCCCCC3)cc2C1 (stereo unspecified) | 2.2% (inactive) |
| CC(C)(C)c1ccc(C(=O)N2CCC(C(=O)NCC3CCCO3)CC2)cc1 (stereo unspecified) | -1.9% (inactive) |
| CN1CCN(c2ncnc3c2[nH]c2ccc(F)cc23)CC1 | 5.5% (inactive) |
| CN1CCN(C(c2cccnc2)c2ccc3cccnc3c2O)CC1 (stereo unspecified) | -15.1% (inactive) |
| CN1CCN(c2nc(-c3ccccc3)nc3c2oc2ccccc23)CC1 | 24.2% (inactive) |
| CCOc1ccc(Nc2cc(C)nc(-n3nc(C)cc3C)n2)cc1 | 40.7% (inactive) |
| CCCc1cc(C(=O)Nc2ccc(C)cc2)no1 | -1.5% (inactive) |
| CCN(CC)S(=O)(=O)c1ccc(NC(=O)Cn2c(=O)oc3ccccc32)cc1 | 1.6% (inactive) |
| Cc1ccc(C2CC(=O)NC(SCc3ccccc3)=C2C#N)o1 (stereo unspecified) | 9% (inactive) |
| Cc1ccccc1Cn1ccc(NC(=O)c2cc3nc(-c4ccco4)cc(C(F)(F)F)n3n2)n1 | 61.3% (active) |
| Cc1ccc(C2C3=C(CC(C)(C)CC3=O)NC3=C2C(=O)CC(C)(C)C3)o1 | -0.9% (inactive) |
| CCN1CCN(C(=O)C2CCN(Cc3nc(-c4cccc(Cl)c4)oc3C)CC2)CC1 | 1.9% (inactive) |
| CCOC(=O)c1c(C)oc2c1cc(O)c1ccccc12 | 14% (inactive) |

| SMILES | cytotoxicity |
| --- | --- |
| CCN(CC(=O)N1CCOCC1)S(=O)(=O)c1ccc(C)cc1 | -7.2% (inactive) |
| Cc1ccc(Nc2nc(N3CCOCC3)c3ccccc3n2)cc1 | 28.7% (inactive) |
| Cc1ccc(CNC(=O)C2CCN(S(=O)(=O)c3cccs3)CC2)o1 | -10.5% (inactive) |
| Cc1nc(Nc2ccncc2)c2oc3ccccc3c2n1 | -14.9% (inactive) |
| COC(=O)c1ccc(CSc2nc3scc(-c4cccs4)c3c(=O)[nH]2)o1 | 50.4% (active) |
| O=C(Nc1ccccc1Cl)c1c(F)c(F)c(F)c(F)c1F | 0.3% (inactive) |
| COc1ccc(C2C(C#N)=C(N)Oc3cc(O)ccc32)cc1OC (stereo unspecified) | -2.6% (inactive) |
| Cc1nc(-c2c(-c3ccc(O)cc3O)noc2C(F)(F)F)cs1 | 1.3% (inactive) |
| O=C(c1ccco1)N1CCN(C(=O)N2c3ccccc3Sc3ccccc32)CC1 | 74.4% (active) |
| Cc1nc(SCC#N)c2c3c(sc2n1)CCC3 | -15.5% (inactive) |
| Cc1cc(C)n(S(=O)(=O)Cc2ccccc2)n1 | -3.7% (inactive) |
| CCCCC(=O)Nc1cccc2c1C(=O)N(c1ccccc1)C2=O | -0.9% (inactive) |
| COc1ccc(C(N)=O)cc1N | -1% (inactive) |
| COc1cccc(N(CC(=O)Nc2ccccc2C)S(C)(=O)=O)c1 | 14.1% (inactive) |
| CCOC(=O)c1nn(-c2ccccc2)c(=O)c(C#N)c1C | 0.8% (inactive) |
| O=C(CNS(=O)(=O)c1cccs1)N1CCCC1 | -3.8% (inactive) |
| Fc1ccc(C2=Nn3c(nnc3-c3n[nH]c4c3CCC4)SC2)cc1 | 1.2% (inactive) |
| Cc1ccc2[nH]c3c(N4CCOCC4)ncnc3c2c1 | 16.2% (inactive) |
| C[C@]12CC[C@@H]3c4ccc(O[C@@H]5O[C@H](C(=O)O)[C@@H](O)[C@H](O)[C@H]5O)cc4CC[C@H]3[C@@H]1C[C@@H](O)[C@@H]2O | -13.5% (inactive) |
| O=C(NCc1ccc2c(c1)OCO2)c1cccc(Cl)c1 | 3.6% (inactive) |
| O=C(Nc1ccc(Oc2ccc(NC(=O)c3ccco3)c(NC(=O)c3ccco3)c2)cc1)c1ccco1 | 29.9% (inactive) |
| CCOc1ccc(-c2[nH]ncc2-c2ccc(OC)c(OC)c2)c(O)c1 | 51.8% (active) |
| O=C1NCCCC2c3c(cc(Br)c(O)c3Br)OC12N1CCOCC1 (stereo unspecified) | -3.5% (inactive) |
| CCC(NC(=O)Nc1nccs1)(C(F)(F)F)C(F)(F)F | -11.8% (inactive) |
